Data published in PubChem BioAssay AID1814 (Broad Institute, 2009).
In all, about 300,000 compounds went through this assay and about 22,000 (7.3%) were called active. Another 2% or so got no clear call; they are omitted. Rule as the data show it: active = activity score below about -60%; inconclusive = mostly about -28% to -61%; inactive = positive scores. The entries come from a sample that favours actives as a whole.

Assay: Activators working through SNCA 5'UTR binding (MLPCN) (AID 1814)
Settings: alpha-synuclein 5'UTR reporter, activators screen; stronger effect = lower value; tested at 7.5 µM

| Compound | activity score |
| --- | --- |
| O=C(c1ccc2ccccc2n1)N1CCN(c2ccccc2Cl)CC1 | -142% (active) |
| CCn1c2ccccc2c2cc(NC(=O)C/C(C)=N/NC(=O)c3ccccc3N)ccc21 | -110% (active) |
| COc1ccc(CNC(=O)c2ccc3oc(C(C)C)nc3c2)cc1 | -118% (active) |
| COc1cccc(C(=O)Nc2cc3c(cc2Br)OCCCO3)c1 | -98.2% (active) |
| O=C(Cn1c(=S)nc2ccccn21)N1CCc2ccccc2C1 | -96.2% (active) |
| O=C(Nc1ccc(S(=O)(=O)N2CCOCC2)cc1)c1ccc2ncsc2c1 | -76.4% (active) |
| CC(C)[C@@H]1COC(c2cccc(C3=N[C@H](C(C)C)CO3)c2)=N1 | -152% (active) |
| CC1CCCC(NC(=O)c2cccc(N3CCCC3=O)c2)C1C (configuration not stated) | -74.5% (active) |
| COc1ccc(CC(=O)N/N=C(\C)c2ccccn2)cc1 | 77.7% (inactive) |
| CCOc1cc(N2CCOCC2)c(OCC)cc1NC(=O)COc1cccc2cccnc12 | 88.8% (inactive) |
| Cn1ccnc1-c1nnn(-c2ccc(F)cc2)n1 | -89.8% (active) |
| C=CCc1c(C)nc2cc(-c3ccccc3)[nH]n2c1=O | -102% (active) |
| Fc1ccccc1OCCSc1nc2ccccc2o1 | -139% (active) |
| O=C(COc1ccccc1)Nc1nonc1NC(=O)COc1ccccc1 | -62.2% (active) |
| COc1ccc(Cc2nnc(NC(=O)c3ccc(OC)cc3OC)s2)cc1 | -62.4% (active) |
| CCN(CC)S(=O)(=O)c1cc(C(=O)Nc2ccccn2)ccc1C | -79.9% (active) |
| COc1ccccc1-c1cc(C(=O)N2CCCCC2)no1 | -93.5% (active) |
| COc1ccccc1NC(=O)c1ccc(C)s1 | -227% (active) |
| CCCCSc1nc2ccccc2[nH]1 | -86.8% (active) |
| CCn1c(=O)c2cc(C(=O)Nc3cccc(C(C)=O)c3)sc2c2ccccc21 | -66.3% (active) |
| CN1c2ccc(C=O)c3c(C=O)ccc(c23)N(C)C1(C)C | 67% (inactive) |
| CCOc1ccc2c(c1)C(c1ccc(C)cc1)=NNC(c1ccc(C)cc1)=N2 | -63.3% (active) |

| Compound | activity score |
| --- | --- |
| N/C(=N\OC(=O)c1ccc2c(c1)OCO2)c1ccc(Br)cc1 | -162% (active) |
| O=c1oc2ccccc2cc1-c1csc(Nc2ccc(O)cc2)n1 | -171% (active) |
| O=C(CCSc1ccccc1)N1CCN(c2ccccc2F)CC1 | -115% (active) |
| Cc1cc(Nc2ccc(Br)cc2)nc2ccccc12 | -83.2% (active) |
| Cc1ccc(C(=O)Nc2ccc3c(c2)OCO3)cc1S(=O)(=O)N1CCCCC1 | -66.6% (active) |
| O=c1c2c(nc3cc(-c4cccc(Cl)c4)[nH]n13)CCCC2 | 18.5% (inactive) |
| Cc1ccc2nc(/C(C#N)=C\c3ccc(OC(=O)c4cccs4)cc3)[nH]c2c1 | -283% (active) |
| CCN1CCN(c2ccc(NC(=O)c3cnccn3)cc2)CC1 | -97.4% (active) |
| CC(Sc1nc2cc(Cl)ccc2s1)C(=O)Nc1ccc2c(c1)OCO2 (configuration not stated) | -117% (active) |
| COc1cccc(C(=O)Nc2ccc(NC(=O)c3ccco3)cn2)c1 | -135% (active) |
| CN(C(=O)CSc1nnnn1-c1ccccc1)C1CCCCC1 | -63.1% (active) |
| Cc1ccc2cc(/C=N/Nc3ccc(C(=O)O)cc3)c(Cl)nc2c1 | -167% (active) |
| COC(=O)Nc1nc2ccc(Sc3ccccc3)cc2[nH]1 | 59.2% (inactive) |
| Cc1ccsc1/C=N/Nc1ccc(Cl)nn1 | -101% (active) |
| O=c1c2c(-c3ccccc3)ccnc2[nH]n1-c1ccccc1 | -127% (active) |
| O=C(CN1C(=O)S/C(=C\c2ccccc2Cl)C1=O)NC1C=CS(=O)(=O)C1 (configuration not stated) | -83.8% (active) |
| Cn1sc(NC(=O)c2ccccc2)nc1=O | -72.7% (active) |
| C/C(=N\Nc1ncc(Cl)cc1Cl)c1ccc(S(=O)(=O)NCc2ccco2)cc1 | -141% (active) |
| COc1ccc(CCn2c(=N)c(C(=O)NCc3ccco3)cc3c(=O)n4cccc(C)c4nc32)cc1 | -87.1% (active) |
| NC(=O)c1sc2nc3c(c(-c4ccccc4)c2c1N)CCC3 | 56.2% (inactive) |
| O=C(Nc1ccc2oc(-c3ccccc3F)nc2c1)c1ccco1 | -128% (active) |
| COc1ccc(-c2cc3n(n2)CCc2nc4ccccc4n2-3)cc1 | -137% (active) |

| Compound | activity score |
| --- | --- |
| Cc1ccc(NC(=O)C2CC2c2ccccc2)cc1 (configuration not stated) | -65.1% (active) |
| O=[N+]([O-])c1ccc2c(c1)Nc1nc3ccccc3nc1N2 | -94.2% (active) |
| O=S(=O)(c1ccc(Br)cc1)N1CCC(c2nc3ccccc3[nH]2)CC1 | 78.3% (inactive) |
| CC1CCc2sc3nc(N4CCN(CCO)CC4)n4ncnc4c3c2C1 (configuration not stated) | -73.1% (active) |
| Cc1cc(C)c(C#N)c(SCC(=O)Nc2ccccc2)n1 | -212% (active) |
| COc1ccc(Nc2nnc(C)c3ccccc23)cc1 | -67.1% (active) |
| CC(=O)c1cc(C#N)c(SCC(=O)Nc2nccs2)nc1C | -110% (active) |
| CCCOc1cccc(C(=O)Nc2nnn(CCC)n2)c1 | -87.6% (active) |
| Brc1ccc2nc(N3CCCC3)sc2c1 | -105% (active) |
| Cc1cc(C(=O)NCCc2ccc(Cl)cc2)c(C)o1 | -131% (active) |
| O=C(NCc1ccccn1)c1cc2ccccc2oc1=O | -79.8% (active) |
| COc1ccc(C(=O)Nc2ccc(F)cc2F)cc1 | -88.9% (active) |
| COc1ccc2nc(N3CCCC(O)C3)c(C#N)cc2c1 (configuration not stated) | -114% (active) |
| O=C(Nc1ccccc1)c1ccc(NC(=O)c2cccs2)cc1 | -107% (active) |
| Cc1sc(NC(=O)c2ccc3ncsc3c2)c(C(N)=O)c1C | -130% (active) |
| COc1ccc(Br)cc1C(=O)NC(=S)Nc1cc(-c2nc3ccccc3[nH]2)ccc1C | -86.2% (active) |
| Oc1ccc(-c2csc(Nc3cccnc3)n2)cc1 | -116% (active) |
| Cc1nc2cc(NC(=O)NCc3ccccc3)ccc2o1 | -102% (active) |
| Cc1cc(/C=C2/SC(=O)N(CC(=O)OC(C)C)C2=O)c(C)n1C | -159% (active) |
| COc1ccc(C(=O)Nc2ccc3c(c2)OCO3)cc1OC | -100% (active) |
| CCc1nnc(NC(=O)c2cccs2)s1 | -125% (active) |
| CCCCOc1ccc(-c2nnc(-c3ccco3)o2)cc1 | 60.2% (inactive) |

| Compound | activity score |
| --- | --- |
| O=C(NCCOc1cccnc1)c1ccc(OC2CCN(Cc3ccccn3)CC2)cc1 | 95.3% (inactive) |
| NC(=O)CSc1nnc(NC(=O)c2ccc3ccccc3c2)s1 | -88.3% (active) |
| COc1cc(Cl)ccc1OCc1cc(C(=O)N2CC[C@@H]3CCCC[C@H]3C2)no1 | -69% (active) |
| Cc1cccn2c(=O)c3cc(C(=O)NCCN4CCOCC4)c(=N)n(Cc4cccnc4)c3nc12 | 97% (inactive) |
| Cc1nn(CCOc2ccccc2)c(=O)n1-c1ccccc1F | -99.2% (active) |
| CCOc1cc(/C=C2\SC(N3CCCCC3)=NC2=O)ccc1O | -75.9% (active) |
| O=C(OCC(=O)c1cccs1)C1=COCCO1 | -103% (active) |
| CN1CCN(NC(=O)Nc2ccc(Br)cc2)CC1 | -64.9% (active) |
| Cc1cc(C(=O)N/N=C/c2ccccc2[N+](=O)[O-])c(C)o1 | -112% (active) |
| O=C(Nc1cccc(-c2nc3ncccc3o2)c1)c1ccco1 | -72.9% (active) |
| O=C(CSCc1ccccc1)Nc1ccccc1 | -126% (active) |
| CC(C)Sc1ncnc2c1cnn2-c1ccccc1 | -82.1% (active) |
| CCCCOc1ccc(CSC(=N)N)cc1[N+](=O)[O-] | -91.9% (active) |
| COc1cc2c(cc1/C=C1/NC(=O)N(c3ccccc3)C1=O)OCO2 | -142% (active) |
| Cc1cc(SCC(=O)NCCN2C(=O)CSC2=O)nc2ccccc12 | -74.6% (active) |
| CSc1ccccc1NC(=O)c1ccc2c(c1)CCN2S(C)(=O)=O | -66.1% (active) |
| CN(C)c1nc(N)nc(CSc2nnnn2-c2cccc3ccccc23)n1 | 68.9% (inactive) |
| COc1ccccc1N1CCN(C(=O)c2cc(=O)c3cc(C)cc(C)c3o2)CC1 | 78.3% (inactive) |
| Cc1ccc(-c2nc(-c3ccncc3)no2)c(C)c1 | -108% (active) |
| Cc1ccc(OCC(=O)Nc2ccc(-c3nnc(-c4ccco4)o3)cc2)cc1 | -69.1% (active) |
| CCSc1nsc(NC(=O)Nc2cccc(C(C)=O)c2)n1 | -111% (active) |
| CCCCOC(=O)c1[nH]c(C)c(C(=O)OC)c1C | -134% (active) |

| Compound | activity score |
| --- | --- |
| CCN(CC)c1ccc(/C=N/NC(=O)c2cnccn2)c(O)c1 | 72.3% (inactive) |
| CCOC(=O)c1cc2n(c1C)-c1ccccc1C2=O | -108% (active) |
| COC(=O)c1sc(NC(=S)NC(=O)c2ccc(C)cc2)nc1C | -102% (active) |
| COc1c(C)c2c(c(O)c1C/C=C(\C)CCC(=O)O)C(=O)OC2 | 76.6% (inactive) |
| Cc1nc2ccccc2cc1OCc1ccc(F)cc1 | -71.1% (active) |
| COc1ccc(NC(=O)ON=C2c3ccccc3-c3ccccc32)cc1 | -102% (active) |
| Nc1[nH][nH]c(=O)c1N=Nc1ccc2c(c1)OCO2 | -112% (active) |
| COc1ccccc1N1CCN(/N=C/c2ccc(O)cc2O)CC1 | -147% (active) |
| S=C(c1ccc(-c2ccccc2)o1)N1CCCCC1 | -113% (active) |
| C=C(C)CSc1nc(N)c2c3c(sc2n1)CCC3 | -152% (active) |
| COCCN(C(=O)c1ccco1)c1nnc(-c2ccc(OC)cc2)s1 | -68.7% (active) |
| CN(C)S(=O)(=O)c1ccc2oc(SCC(=O)Nc3ccccc3F)nc2c1 | -147% (active) |
| COc1ccc(-c2csc(Nc3ccc(O)cc3)n2)cc1 | -170% (active) |
| O=C(Nc1ccc([N+](=O)[O-])cc1)OCCc1ccccn1 | -144% (active) |
| CCCC(=O)N=c1sc2cccc(F)c2n1C | -76.7% (active) |
| CCOC(=O)C1(Cc2ccccc2C)CCCN(C(=O)c2ccc(COC)o2)C1 (configuration not stated) | -84.1% (active) |
| Cc1cccc(-c2noc(-c3ccc(F)cc3)n2)c1 | -101% (active) |
| O=C1c2ccccc2S(=O)(=O)c2cc(N3CCN(c4ccccn4)CC3)ccc21 | -68.6% (active) |
| Cc1ccc(CSc2nc3[nH]ncc3c(=O)[nH]2)cc1 | -78% (active) |
